We go through ten compounds from publication PMC5540273 (PLoS ONE, 2017).

Some test systems named below: PRKD3; PRKG1; PRKG2; PRKX; PRP4; QSK; RAF1; RET; RIOK1; RIOK2; RIOK3; RIPK1; RIPK2; RIPK4; RIPK5; ROCK1; ROCK2; ROS1.
What all share (details): concentration: 1 μM, replicates: in singlicate; n = 1
A further test concerns T1, PRKR.
T1 construct: gene EIF2AK2

The next test concerns T2, PYK2.
T2 construct: gene PTK2B
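Also: KINOMEscan kinase panel screen.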

For `Cc1cccc(NC(=O)Nc2ccc(Oc3ncnc4ccn(C)c34)cc2)c1`, the “%Inh” value is 0% with PRKD3; 100% with PRKG1; 0% with PRKG2; 0% with PRKR; 0% in the test with PRKX; 0% in the test on PRP4. For the same compound, the “%Inh” value with PYK2 is on record as 0%; with QSK it was 0%; in the test with RAF1, 0%; with RET, 94%; in the test with RIOK1 it was 0%; in the test with RIOK2 it was 0%. In addition, the “%Inh” value is reported as 24% with RIOK3; 0% in the test with RIPK1; 11% in the test with RIPK2; 0% with RIPK4; 5% with RIPK5; 0% in the test with ROCK1. Further, the “%Inh” value in the test with ROCK2 and with ROS1 was 0% each time.
In the case of `Cl.Cl.NCC(NCc1ccc(-c2ccnc3[nH]ccc23)s1)c1ccccc1` (centres unmarked) [GSK1321565], the “%Inh” value with PRKD3 is listed as 56%; in the test with PRKG1, 97.1%; in the test on PRKG2, 97.8%; in the test on PRKR, 0%; in the test on PRKX, 94.2%; in the test on PRP4 it was 86%. For the same compound, the “%Inh” value in the test with PYK2 came out at 9%; in the test with QSK it was 0%; with RAF1 it was 2%; in the test with RET, 49%; in the test with RIOK1, 100%; in the test with RIOK2, 44%. Further, the “%Inh” value in the test on RIOK3 worked out at 98.4%; with RIPK1, 2%; in the test with RIPK2, 0%; with RIPK4 it was 47%; in the test on RIPK5, 0%; in the test on ROCK1 it was 100%. Moreover, the “%Inh” value in the test with ROCK2 amounted to 99.4%; in the test on ROS1, 60%.
`NCCCC(NC(=O)c1cc(Br)c(-c2ccnc3[nH]ccc23)s1)c1ccccc1.O=C(O)C(F)(F)F.O=C(O)C(F)(F)F` (centres unmarked) [GSK1287544]: the “%Inh” value in the test on PRKD3 was determined as 53%; in the test on PRKG1, 97.8%; in the test on PRKG2 it was 98%; in the test with PRKR, 0%; with PRKX it was 92.5%; with PRP4, 0%. Further, the “%Inh” value was 0% in the test with PYK2; 0% in the test with QSK; 0% in the test with RAF1; 54% in the test with RET; 91.8% with RIOK1; 66% with RIOK2. The “%Inh” value was 76% in the test with RIOK3; 53% with RIPK1; 0% with RIPK2; 6% in the test on RIPK4; 1% in the test with RIPK5; 99.4% with ROCK1. For the same compound, the “%Inh” value came to 92.8% with ROCK2 and 10% in the test on ROS1.
Turning to `CN(C)Cc1ccc(-c2ccc3c(Nc4ccc(Oc5ccccn5)cc4)ccnc3c2)o1` [GW567148], the “%Inh” value in the test on PRKD3 is on record as 0%; with PRKG1, 0%; with PRKG2 it was 0%; with PRKR, 0%; in the test with PRKX, 22%; in the test with PRP4 it was 4%. Moreover, the “%Inh” value in the test with PYK2 is given as 0%; with QSK, 0%; in the test with RAF1, 0%; in the test with RET, 1%; with RIOK1 it was 8%; with RIOK2, 4%. Besides, the “%Inh” value in the test on RIOK3 amounted to 0%; in the test with RIPK1, 0%; in the test with RIPK2 it was 95.3%; in the test with RIPK4, 0%; in the test on RIPK5, 0%; in the test on ROCK1 it was 6%. In addition, the “%Inh” value in the test with ROCK2 amounted to 11%; with ROS1, 0%.
Take `COc1ccc(Nc2nccc(NCCNC(=O)c3cc4ccccc4s3)n2)cc1` [GSK1379896]: the “%Inh” value was determined as 0% in the test on PRKD3; 0% with PRKG1; 0% with PRKG2; 0% in the test on PRKR; 16% in the test with PRKX; 17% with PRP4. Moreover, the “%Inh” value with PYK2 is listed as 0%; in the test with QSK, 2%; in the test on RAF1, 9%; in the test with RET, 25%; with RIOK1 it was 19%; with RIOK2 it was 0%. For the same compound, the “%Inh” value is 0% in the test on RIOK3; 0% in the test with RIPK1; 12% in the test on RIPK2; 0% in the test with RIPK4; 7% in the test with RIPK5; 13% in the test on ROCK1. Also, the entries for the “%Inh” value in the test on ROCK2 and with ROS1 were 28% and 9%, respectively.
As for `FC(F)(F)c1ccc(/C=C/c2cncnc2Nc2ccc3[nH]c(Cc4ccccc4)nc3c2)cc1` [GW709199], the “%Inh” value with PRKD3 was 0%; in the test on PRKG1, 0%; with PRKG2 it was 6%; with PRKR, 2%; in the test on PRKX, 0%; in the test with PRP4 it was 0%. For the same compound, the “%Inh” value stood at 30% in the test with PYK2; 0% in the test with QSK; 46% in the test with RAF1; 8% with RET; 33% in the test on RIOK1; 0% in the test with RIOK2. Besides, the “%Inh” value is reported as 2% in the test with RIOK3; 11% with RIPK1; 11% with RIPK2; 0% in the test on RIPK4; 0% in the test on RIPK5; 0% in the test on ROCK1. Besides, the “%Inh” value in the test with ROCK2 and in the test with ROS1 was 0% each time.
As for `CN1CCN(Cc2cccc(-c3ccc4c(Nc5ccc(Oc6ccccc6)cc5)ccnc4c3)c2)CC1` [GW578342], the “%Inh” value in the test with PRKD3 was 0%; with PRKG1 it was 0%; in the test with PRKG2, 0%; with PRKR, 0%; in the test on PRKX, 6%; in the test with PRP4, 27%. In addition, the “%Inh” value in the test on PYK2 worked out at 0%; with QSK, 9%; in the test with RAF1, 0%; in the test on RET, 48%; with RIOK1 it was 21%; in the test on RIOK2, 0%. The “%Inh” value in the test on RIOK3 is reported as 32%; with RIPK1 it was 0%; in the test on RIPK2, 98.6%; in the test with RIPK4 it was 0%; in the test on RIPK5, 0%; in the test on ROCK1 it was 25%. Further, the “%Inh” value in the test on ROCK2 turned out to be 20%; with ROS1, 0%.
Consider `Cn1cc(-c2[nH]c3cc(NC(=O)[C@H](N)C4CCCCC4)cc4c3c2C=NNC4=O)cn1`, for which the “%Inh” value in the test with PRKD3 was 0%; in the test on PRKG1, 56%; with PRKG2, 96.2%; in the test on PRKR it was 67%; in the test with PRKX it was 89%; in the test on PRP4, 68%. Also, the “%Inh” value is listed as 3% in the test with PYK2; 95.8% in the test on QSK; 0% in the test on RAF1; 100% with RET; 93.7% with RIOK1; 21% in the test on RIOK2. The “%Inh” value worked out at 88% in the test on RIOK3; 0% in the test on RIPK1; 2% in the test with RIPK2; 87% in the test with RIPK4; 25% with RIPK5; 85% with ROCK1. The entries for the “%Inh” value in the test on ROCK2 and in the test on ROS1 were 91.8% and 37%, respectively.
Regarding `Cc1ccc(C(=O)Nc2ccc(Nc3ccnc4cc(-c5nccs5)ccc34)cc2O)cc1.Cl` [GW494702], the “%Inh” value with PRKD3 is 0%; in the test with PRKG1, 0%; in the test on PRKG2 it was 0%; in the test on PRKR it was 0%; with PRKX, 11%; in the test with PRP4 it was 46%. The “%Inh” value turned out to be 0% in the test on PYK2; 0% in the test on QSK; 19% in the test on RAF1; 59% in the test with RET; 27% with RIOK1; 7% in the test on RIOK2. The “%Inh” value in the test on RIOK3 is 0%; in the test with RIPK1 it was 0%; in the test on RIPK2, 49%; in the test on RIPK4, 13%; with RIPK5 it was 0%; with ROCK1 it was 18%. Further, the “%Inh” value in the test on ROCK2 stood at 12%; with ROS1 it was 0%.
As for `Cl.Cl.NCC(NC(=O)c1cc(-c2ccccc2)c(-c2ccnc3[nH]ccc23)s1)c1ccccc1` (centres unmarked) [GSK1321561], the “%Inh” value in the test on PRKD3 came to 38%; in the test on PRKG1, 70%; in the test on PRKG2 it was 18%; in the test on PRKR it was 3%; in the test on PRKX, 76%; with PRP4, 5%. The “%Inh” value with PYK2 stood at 0%; with QSK it was 14%; with RAF1 it was 18%; in the test with RET, 35%; in the test on RIOK1, 69%; with RIOK2, 45%. The “%Inh” value is recorded as 88% with RIOK3; 24% in the test with RIPK1; 24% in the test on RIPK2; 0% in the test with RIPK4; 0% with RIPK5; 99.8% with ROCK1. The “%Inh” value in the test with ROCK2 is 98.9%; in the test on ROS1 it was 19%.
